# Measurements taken from PubChem BioAssay AID623994 (NMMLSC, 2012).
# Potency and affinity values are given separately. Active and inactive are the calls of the source.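 Rule for the calls: active = compounds whose fitted concentration for half the maximal dye retention is below 100 µM; inactive = the rest.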
# Biological target: Multidrug resistance protein CDR2 (Candida albicans (strain SC5314 / ATCC MYA-2876)) (UniProt P78595)
# Assay: blockers of Nile Red efflux by Candida CDR2 – S. cerevisiae AD1-8u, singleplex, Cherry Pick2 set, dose response (AID 623994)
# Multidrug resistance protein CDR2 (Candida albicans (strain SC5314 / ATCC MYA-2876)), sequence (P78595 whole entry, looked up): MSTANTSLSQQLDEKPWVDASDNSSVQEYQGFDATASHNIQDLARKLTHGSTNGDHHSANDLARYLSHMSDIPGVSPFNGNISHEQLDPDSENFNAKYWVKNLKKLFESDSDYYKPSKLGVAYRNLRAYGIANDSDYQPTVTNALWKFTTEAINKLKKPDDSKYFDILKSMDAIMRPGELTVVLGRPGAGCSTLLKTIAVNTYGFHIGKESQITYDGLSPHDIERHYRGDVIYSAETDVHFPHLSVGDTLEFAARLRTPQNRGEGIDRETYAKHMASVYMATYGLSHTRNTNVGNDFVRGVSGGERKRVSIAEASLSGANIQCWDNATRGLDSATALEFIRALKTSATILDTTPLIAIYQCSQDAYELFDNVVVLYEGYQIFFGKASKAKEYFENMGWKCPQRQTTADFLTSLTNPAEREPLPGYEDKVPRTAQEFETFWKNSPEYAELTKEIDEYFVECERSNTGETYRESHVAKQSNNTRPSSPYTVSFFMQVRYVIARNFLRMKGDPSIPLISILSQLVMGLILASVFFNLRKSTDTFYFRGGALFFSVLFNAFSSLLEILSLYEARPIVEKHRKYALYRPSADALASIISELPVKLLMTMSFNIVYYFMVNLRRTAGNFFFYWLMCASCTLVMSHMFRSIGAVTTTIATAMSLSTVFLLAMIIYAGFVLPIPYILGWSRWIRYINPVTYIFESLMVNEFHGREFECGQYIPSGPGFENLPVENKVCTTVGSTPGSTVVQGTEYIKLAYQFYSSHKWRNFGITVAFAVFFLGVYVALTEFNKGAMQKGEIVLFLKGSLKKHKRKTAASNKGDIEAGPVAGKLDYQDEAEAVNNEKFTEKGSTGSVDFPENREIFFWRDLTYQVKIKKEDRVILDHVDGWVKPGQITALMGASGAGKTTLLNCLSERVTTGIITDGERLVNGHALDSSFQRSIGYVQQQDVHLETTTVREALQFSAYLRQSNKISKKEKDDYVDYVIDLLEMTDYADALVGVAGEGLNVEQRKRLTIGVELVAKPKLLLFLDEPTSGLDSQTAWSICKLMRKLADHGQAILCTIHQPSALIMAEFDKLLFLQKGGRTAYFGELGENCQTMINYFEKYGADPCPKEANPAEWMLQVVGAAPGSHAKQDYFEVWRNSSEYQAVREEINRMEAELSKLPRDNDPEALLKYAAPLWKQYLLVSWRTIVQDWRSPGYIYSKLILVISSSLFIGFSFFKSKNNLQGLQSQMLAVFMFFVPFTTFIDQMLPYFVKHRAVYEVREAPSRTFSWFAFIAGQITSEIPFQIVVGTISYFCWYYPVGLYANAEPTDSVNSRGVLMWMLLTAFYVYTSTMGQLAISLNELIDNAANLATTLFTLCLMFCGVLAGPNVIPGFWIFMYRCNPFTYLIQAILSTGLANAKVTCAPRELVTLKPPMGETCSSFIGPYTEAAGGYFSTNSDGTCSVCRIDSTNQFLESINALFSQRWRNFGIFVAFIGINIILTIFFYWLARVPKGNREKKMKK
row,Structure (SMILES),outcome
1,Cc1ccc(O)c(C(=O)c2cnc3c(c2)CN(CCC(C)C)C(=O)N3)c1,inactive
2,COc1ccccc1C(=O)OCCc1ccccc1,inactive
3,Cc1ccc(-c2c[n+](CC(=O)N3c4ccccc4Sc4ccccc43)c3n2CCC3)cc1,inactive
4,Cc1ccc(C2CC(c3ccccc3)=NN2c2ccc(S(N)(=O)=O)cc2)cc1 (stereo not drawn),inactive
5,Cc1ccc(CNC(=O)C2CCC(CNc3nc(=S)[nH]c4ccccc34)CC2)cc1 (stereo not drawn),inactive
6,CC1CN(c2nc3ccccc3nc2C(C#N)C(=O)NCc2ccc3c(c2)OCO3)CC(C)O1 (stereo not drawn),inactive
7,CCC(=O)N1CCN(c2ccc(Cl)cc2NC(=O)c2ccc3c(c2)OCCO3)CC1,inactive
8,COc1ccc([C@H]2CC(=O)C=C(c3ccnc4ccc(Cl)cc34)C2)cc1,inactive
9,Cc1cc(C(=O)NC2CC(C)(C)Cc3c2cnn3-c2ccc(F)cc2)no1 (stereo not drawn),inactive
10,O=C(c1ccc2c(c1)OCO2)N1CCC2(CC1)Oc1ccc(F)cc1C(=O)C21CC(c2ccccc2)=NO1 (stereo not drawn),inactive
11,C[C@@]12C(=O)Nc3cc(F)c(F)cc3C(=O)N1[C@H]1c3cc(Cl)ccc3OC[C@@H]1[C@@H]2c1ccccc1,inactive
12,CCc1ccc(C2=NN(c3ccc(S(N)(=O)=O)cc3)C(c3ccc(F)cc3)C2)cc1 (stereo not drawn),inactive
13,NS(=O)(=O)c1ccc(N2N=C(c3ccccc3)CC2c2ccccc2)cc1 (stereo not drawn),inactive
14,COc1ccc(OC)c2sc(NC(=O)c3ccc(Br)s3)nc12,inactive
15,O=C(C[n+]1cc(-c2ccc(F)cc2)n2c1CCC2)N1c2ccccc2Sc2ccccc21,inactive
16,O=C(C1CCCN(c2ncnc3c2nc2n3CCCCC2)C1)N1CCN(c2ccccc2)CC1 (stereo not drawn),inactive
17,Cc1cc(C)c2sc(N(CCCN(C)C)C(=O)c3ccc(Br)s3)nc2c1,inactive
18,O=C(CSc1nnc(Cc2cccs2)n1Cc1ccco1)Nc1cccc(Cl)c1,inactive
